# Bioassay records as filed in PubChem.
# Hits are enriched below; roughly 19% of the tested compounds scored in any of these assays.
# ELG1 DNA repair = ELG1-dependent DNA repair inhibition. HEK293T ELG1-luciferase reporter, luminescence, 16 h; DNA damage induced by 5-fluorouridine. Potency, µM (top dose mostly 46.1 µM), actives largely listed as inhibitors. 330,000 compounds, 2.3% hits; also: nearly all actives have a fitted effect of over 55% in size
#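 Reporter activity after DNA damage by 5-fluorouridine is monitored. Compound-treated cells incubate 16 hr at 37 °C, then ONE-Glo is added for 30 min before luminescence reading.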
# IL-1B inflam inh = blocks inflammasome-driven IL-1 beta release. activity change, % at 57.5 µM. 360,000 compounds, 4.7% hits. THP-1 LPS/ATP IL-1B secretion, AlphaLISA, 16 h; hits give low values; in the data active = activity change below about -50%; inconclusive = mostly about -30% to -49%
#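 THP-1 cells pretreated 1 hr with compounds (up to 57.5 uM final), then stimulated with LPS (250 ng/mL final) plus ATP (1.25 mM final); secreted IL-1B measured by AlphaLISA after 16 hr, decreased signal indicating inhibition.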
# Giardia kill = kills Giardia lamblia; AID 540267; 340,000 compounds, 0.15% hits; activity change, % at 7.66 µM, hits read low; Giardia lamblia trophozoite viability; in the data active = activity change below about -80%; inconclusive = between about -30% and that limit;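 also: parasites exposed to compound for two days anaerobically before the ATP read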
#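 Media and compound were dispensed first, then trophozoites at 100 cells/well; plates sat 48 hrs at 37 deg C without oxygen before ATP luminescence reagent was added and read after 15-30 min at room temperature.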
# TDP1 inh = TDP1 (human) enzyme inhibition; Q9NUW8; recombinant TDP1, AlphaScreen DNA substrate cleavage; Potency, µM (series often up to 130 µM), actives largely listed as inhibitors; 350,000 compounds, 0.28% hits; also: nearly all actives have a fitted effect of over 40% in size
#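 Tdp1 1 nM final; 15 min RT w/ cpd; substrate 15 nM, 5 min; beads 10 ug/ml, 10 min; AlphaScreen read. Neg ctrl: no enzyme.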
# TDP1 cell noCPT = qHTS for Inhibitors of human tyrosyl-DNA phosphodiesterase 1 (TDP1): qHTS in cells in absence of CPT; DT40 Tdp1-/- hTDP1 cells, no CPT, ATP luminescence, 48 h; Potency, µM (titrated, usually from 46.2 µM), hits mostly inhibitors; 420,000 compounds, 15% hits; also: nearly all actives have a fitted effect of over 55% in size
#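 Camptothecin absent (DMSO only). Human TDP1-complemented DT40 knockout cells, 400 cells/well, 37 °C for minimum 48 hr; ATP measured via CellTiter-Glo, 30 min dark incubation, luminescence.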
# TDP1 cell CPT = DT40-hTDP1 cell growth loss with CPT; chicken DT40 Tdp1-/-;hTDP1 cells + 20 nM CPT, ATP luminescence, 48 h; Potency, µM (highest dose often 46.2 µM), actives largely listed as inhibitors; 420,000 compounds, 12% hits; AID 686979; also: nearly all actives have a fitted effect of over 55% in size
#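 Cell growth measured by CellTiter-Glo luminescence after a minimum 48 h, 37 C compound exposure with 20 nM CPT in Tdp1-knockout DT40 cells stably expressing hTDP1, seeded 400/well; qHTS titration format.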
# A number is an active result; - = inactive; ? = inconclusive; . = no result given; ! = a repeat was not active; [ ] = dose if it differs, or a comment. Unless noted, calls follow the shape of the dose curve; as a rule, active = well fitted curve in the direction sought with a large enough effect; inconclusive = small, poorly fitted or top-dose-only effect, or another doubt; inactive = no such curve, though single readings can be large; an effect the other way counts as inactive or inconclusive.
SMILES,ELG1 DNA repair,IL-1B inflam inh,Giardia kill,TDP1 inh,TDP1 cell noCPT,TDP1 cell CPT
CC(C)n1nc(-c2cc3cc(O)ccc3[nH]2)c2c(N)ncnc21,.,.,.,.,0.17µM,0.094µM
CCCCCc1nc2ccccc2c(=O)n1-c1ccccc1[N+](=O)[O-],-,-,-,-,16µM,?
CCn1ccnc1CN1CCCC(C(=O)c2cc(Cl)ccc2OC)C1 (stereo not given),-,-75.2,-,-,?,?
CCOC(=O)[C@]12Cc3cc(OC)ccc3[C@H]1N(CCC(=O)OC)C(=O)c1cc(OC)ccc12,.,-54.0,.,.,14.6µM,?
ClC1=C(Cl)C2(Cl)C3C(Cl)C(Cl)CC3C1(Cl)C2(Cl)Cl (stereo not given),.,.,.,-,.,.
O=C(COc1ccccc1Cl)N1CCN(CCc2ccccn2)CC1,.,.,.,-,-,-
CCCc1cc2c(n1Cc1cccc(Cl)c1)C(C)C1CN(C(=O)c3ccccc3)C(C)(C(=O)OC)C21 (stereo not given),.,.,.,-,.,.
Cc1c(N)cccc1N,?,-,-,-,-,-
CC(=O)N1CC[N+](C)(C)CC1,.,.,.,-,-,-
COC(=O)C1=C(c2ccc(OC)c(OC)c2)C[C@@H]2CC[C@H]1N2C(=O)NCCO,-,-,-,-,-,-
Cc1oc2cc3oc(=O)c(CCC(=O)N4CCCCC4)c(C)c3cc2c1C,.,.,.,-,23µM,12µM
CCCCn1c(NS(=O)(=O)c2ccccc2)c(C(=O)OCC)c2nc3ccccc3nc21,-,-,-,-,21µM,?
CCc1ccc(CNCCc2ccc(F)cc2)cc1,-,-83,-,-,?,?
Cc1ncc(CNC(=O)N(CCCl)N=O)c(N)n1,-,-,-,-,?,20.6µM!
CC(C)(C)OC(=O)c1c(N)n(Cc2ccco2)c2nc3ccccc3nc12,?,?,-,-,?,?
NS(=O)(=O)c1ccc(-c2ccc(C=C3C(=O)NC(=O)NC3=O)o2)cc1,-,-,-,.,-,-
N#CC(c1ccc(Cl)nn1)c1c(F)cccc1Cl (stereo not given),-,-,-,-,?,-
O=C(COc1ccc(Br)cc1)N1CCN(Cc2ccc3c(c2)OCO3)CC1,-,-59.6,-,-,-,?
CC=C(C)C(=O)O[C@H]1C(C)=C2[C@@H]3OC(=O)[C@@](C)(O)[C@@]3(O)[C@@H](OC(=O)CCC)C[C@](C)(OC(C)=O)[C@@H]2[C@@H]1OC(=O)CCCCCCC,.,.,.,-,0.116µM,0.206µM
CCCCn1c(NC(=O)c2ccc(Br)o2)c(C(=O)OCC)c2nc3ccccc3nc21,?,-,-,-,21µM,?
COc1ccc(C(=O)Nc2ccc(S(=O)(=O)N(Cc3ccccc3)c3ccccc3)cc2)cc1,.,.,.,-,5.2µM,13µM
C=C1C(=O)OC2CC3(C)OC3CCC(C)=CC(OC(C)=O)C12 (stereo not given),.,-100,-,.,2.6µM,2.3µM
CN1CC[C@]23c4c5ccc(O)c4O[C@H]2[C@@H](O)CC[C@H]3[C@H]1C5,.,.,.,.,-,-
O=C(COc1ccc(S(=O)(=O)N2CCOCC2)cc1)N1CCN(Cc2ccc3c(c2)OCO3)CC1,?,-,-,-,?,?
O=C1NC(=O)C(=Cc2ccc(-c3ccccc3[N+](=O)[O-])o2)C(=O)N1,-,.,-,-,13µM,7.31µM
O=C(COc1ccc2ccccc2c1)N1CCN(C2CCN(Cc3ccccc3)CC2)CC1,-,-,-,-,?,16µM
Cc1c(N=Nc2c(O)n(Cc3ccccc3)c(=O)[nH]c2=O)c(=O)n(-c2ccccc2)n1C,?,-,-,-,12µM,16µM
O=C(O)/C=C\CO,.,.,.,-,-,-
